Screens as filed in PubChem.
Compounds with a hit are over-represented: about 5.7% of the library has one in this group of screens.
GRIN3A LBD mod: NR3A (human) ligand-binding domain modulation. NR3A LBD differential scanning fluorimetry, Tm shift; 0% = protein alone, 100% = glycine-bound protein. Tm shift relative to glycine control, % at 25 µM. hit rate 2.5% among 340,000;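 active = melting temperature shift of at least 10% of the positive control shift, at one fixed dose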
Myeloid diff 2: myeloid differentiation induction. ER-HoxA9 myeloid progenitors, lysozyme-GFP differentiation, flow cytometry. hit rate 1% among 360,000. calls only at 10 µM;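 active = normalized GFP-positive differentiation at or above the plate's own cutoff, the solvent-only control mean plus 3 SD; inconclusive = no clear call, values can overlap the other calls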;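 also: cells exposed to compound for four days before flow analysis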
MPTP block: inhibitors of mitochondrial permeability transition pore. isolated mouse mitochondria, Ca2+ swelling absorbance, 30 min. inhibition, % at 10 µM. hit rate 1.4% among 360,000. AID 602449;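 active = inhibition of 50% or more, scaled per plate between neutral and stimulator controls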;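 also: 0% = DMSO wells given calcium and 100% = 1 mM EGTA wells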
FAS TE block: FAS thioesterase (human) inhibition; recombinant FAS-TE, OMFH fluorogenic substrate, fluorescence endpoint; inhibition, % at 15 µM; hit rate 0.67% among 360,000; AID 602261;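 active = compounds whose normalised, plate-corrected inhibition of enzyme fluorescence in the single-dose primary screen is 50% or more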;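 also: 0% = DMSO with enzyme and 100% = substrate without enzyme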
rCAG binder: molecules binding r(CAG) RNA repeats; hit rate 1.3% among 370,000; r(CAG) RNA repeat, TO-PRO-1 dye displacement fluorescence; inhibition, % at 3 µM;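 active = inhibition above the plate cutoff, the mean of all test compounds on that plate plus 3 SD, cut at about 35% in these data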;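 also: 0% = DMSO alone and 100% = 100 µM mitoxantrone as full dye displacement; higher means more dye released from RNA so lower well fluorescence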
Starred values were filed as active, the others as inactive; i = inactive; ? = inconclusive; . = not tested or not shown; + = active, no number.

SMILES	GRIN3A LBD mod	Myeloid diff 2	MPTP block	FAS TE block	rCAG binder
C/C(=N/NC(=O)c1sc(NS(=O)(=O)c2ccc(C)cc2)nc1C)c1sc(N)nc1C	-1	i	-2	-4	48*
COc1cccc(/C=C2/SC(=S)N(CCCC(=O)Nc3ccc(O)cc3)C2=O)c1	1	i	1	13	10
O=C(CN1C(=O)/C(=C/c2ccccc2F)Sc2ccccc21)NCC1CCCO1 (stereo not given)	1	i	5	-1	-2
COC(=O)[C@]12C[C@H](CC(=O)NCCCN3CCCC3=O)C(=O)N(Cc3ccco3)C1=C[C@H](COCc1ccccc1)O[C@@H]2C	.	.	.	.	7
O=C(c1cc(-c2ccc(O)cc2)on1)N1CCN(c2ccccc2)CC1	12*	i	-1	4	2
COc1ccc(/C(C)=N/NC(=O)CNC(=O)c2cccs2)cc1	2	i	0	-10	2
O=C(Nc1cccc(-c2cn3ccsc3n2)c1)c1ccccc1	21*	i	1	0	3
COc1ccc(OC)c(C2=NOC(C(=O)Nc3cccc(C(C)=O)c3)C2)c1 (stereo not given)	0	+	-1	4	-2
CC(=O)Nc1ccc(NC(=S)NC(=O)/C=C/c2ccc(Cl)cc2)cc1	-5	?	-1	-1	-1
COc1ccc(C(=O)CC(=O)c2ccccc2O)cc1OC	15*	i	0	-2	2
CSc1ccc(/C=C/C(=O)Nc2ccccc2)cc1	21*	i	2	1	1
O=C(NCCCN1CCN(c2ccccc2F)CC1)Nc1ccc(F)cc1	0	i	-1	-2	-7
COc1ccc(-c2csc(NC(=S)NC(=O)c3ccccc3)n2)cc1Br	40*	i	2	1	4
O=C(Nc1ccc(NC(=O)C2CC2)cc1)c1cccs1	17*	i	0	-6	0
COc1cc2c(cc1NC(=O)C1CCCO1)oc1ccccc12 (stereo not given)	1	i	-5	14	0
COc1ccc(-n2cccc2/C=C2/NC(=O)N(c3cccc(Cl)c3)C2=O)cc1	-1	i	1	-4	12
O=c1oc2cc(Oc3ccc(C(F)(F)F)cc3[N+](=O)[O-])ccc2c2c1CCC2	-8	i	3	25	3
CCOC(=O)c1cc2c(OC)ccc(OC)c2n1CC(=O)c1ccccc1	-1	i	1	21	2
CCOC(=O)C1=CCC(c2ccccc2C(F)(F)F)N(S(=O)(=O)c2ccc(C)cc2)C1 (stereo not given)	.	i	0	26	-1
O=C(CSc1nnc(-c2cccnc2)n1Cc1ccco1)Nc1ccc(Cl)cc1	.	.	.	.	5
Oc1cccc2ccc(/C=C/c3ccccc3Br)nc12	14*	i	-1	15	16
c1ccc(-n2nnnc2NCCc2c[nH]c3ccccc23)cc1	12*	i	2	2	2
Cc1ccc(OCC(=O)c2cc(C)n(CC(F)(F)F)c2C)c([N+](=O)[O-])n1	2	?	0	1	-3
CCn1cc(C(=O)NC(C)C23CC4CC(CC(C4)C2)C3)cn1 (stereo not given)	-3	+	1	-9	-4
Cn1nc(C(=O)NNC(=O)c2cccc(Cl)c2)ccc1=O	3	i	0	-2	1
SMILES	GRIN3A LBD mod	Myeloid diff 2	MPTP block	FAS TE block	rCAG binder
CSc1cccc(NC(=O)/C=C/c2ccco2)c1	-6	i	0	4	26
O=S(=O)(c1cccc(-c2nc3n(n2)Cc2ccccc2-3)c1)N1CCCC1	13*	i	0	8	-1
Nc1ccc2nc(-c3cc(Cl)c(N)c(Cl)c3)[nH]c2c1	12*	i	1	-10	5
NC(=S)NNC(=O)/C(=C/c1ccc(Br)cc1)NC(=O)c1ccccc1	13*	i	-1	1	5
O=C(CSc1nnc(Cc2cccs2)n1-c1ccccc1)Nc1ccccc1-c1ccccc1	.	.	.	.	3
COc1ccc(/C=N/NC(=O)c2cccc(NC(=O)c3ccc(Cl)cc3)c2)c(OC)c1	11*	+	4	5	9
Cc1noc(/C=C/c2ccc(-c3ccccc3Cl)o2)c1[N+](=O)[O-]	2	+	-11	-144	.
COc1ccc(C2C3=C(CC(C)(C)CC3=O)Nc3c2c(=O)[nH]c2nc(C)nn32)cc1 (stereo not given)	-2	+	2	-6	1
CSC1=NC(C)(C)C=C(/C=C/c2ccc(Cl)cc2Cl)N1	-5	+	0	14	1
OC[C@@H]1CN(Cc2ccc3c(c2)OCO3)C[C@H](n2cnc3c(N4CCN(c5ccccc5)CC4)ncnc32)O1	.	i	1	6	8
Cc1cccc(OCC(O)Cn2c(=N)n(Cc3ccccc3)c3ccccc32)c1 (stereo not given)	0	i	2	-1	16
O=C(Cn1cnc2ccccc21)OCC(=O)N1CCCCC1	0	i	0	-6	2
CC(C)C[C@H]1COc2cc(N3CCSCC3)ccc2S(=O)(=O)N1C	.	.	.	.	0
COc1cc2c(cc1NC(=O)CSc1nc3cc(Cl)ccc3s1)oc1ccccc12	32*	i	9	13	4
O=C(CN(C(=O)Cn1nnc(-c2ccccc2F)n1)c1cccc2c1CCCC2)NCc1ccccc1	-1	+	9	25	1
Cc1ccc([C@H]2C[C@@H](n3cc(COC(=O)c4ccccc4)nn3)[C@H](O)CN2C(=O)C2CCCCC2)cc1	.	i	0	6	5
CC12CCC(=O)N1C(C(=O)NNC(=O)COc1ccc(Br)cc1)CS2 (stereo not given)	-1	i	1	-4	-1
N#CC(=Cc1ccc(-c2ccccc2)cc1)C(=O)c1ccccc1	.	i	-4	0	13
CC[C@@H](C)[C@H](CN[C@H](CNC)C(C)C)NC[C@@H](C)c1ccc(CC(C)C)cc1	2	+	5	-14	-2
Cc1nn(Cc2ccccc2)c(Cl)c1/C=N/NC(=O)CNc1cccc(C(F)(F)F)c1	27*	i	6	6	3
O=C(N/N=C/c1c[nH]c2ccc(Br)cc12)c1ccn(Cc2ccc(Cl)cc2)n1	18*	i	-2	18	10
COc1ccc(/C=C/CN2CCC(C(=O)NC(c3ccc(F)cc3)c3ccc4ccccc4n3)CC2)cc1 (stereo not given)	.	i	4	7	3
Oc1ccccc1-c1cc(-c2ccccc2Cl)[nH]n1	9	i	7	-1	10
O=C(CCN(CCO)Cc1ccccc1)Nc1ccc(Br)cc1	-4	i	1	5	3
Cc1cc(N/N=C/c2ccc([N+](=O)[O-])o2)nc2ccccc12	14*	+	5	-9	15
SMILES	GRIN3A LBD mod	Myeloid diff 2	MPTP block	FAS TE block	rCAG binder
COC(=O)[C@]12C[C@H](CC(=O)NCCC(C)C)C(=O)N(Cc3ccc4c(c3)OCO4)C1=C[C@H](C(C)(C)C)O[C@@H]2C	.	.	.	.	0
c1cc(CNC23CC4CC(CC(C4)C2)C3)ccn1	1	i	-2	-6	-4
O=C(CN1CCOCC1)NCC12CC3CC(CC(C3)C1)C2	3	+	0	0	-8
CC(=O)N1CCN(C(=O)c2ccc(Cl)c(S(=O)(=O)N3CCCCCC3)c2)CC1	1	i	0	-5	3
Cc1nc2c(C(=O)O)cnn2c(C)c1Cc1ccccc1F	0	i	2	-4	2
NC(=S)N/N=C/c1ccc(C(F)(F)F)cc1	19*	i	-1	-10	0
